Data: PubChem BioAssay (NCATS)
Results filed as inconclusive are left out. Where a call stands in place of a potency, no number is given. Active and inactive are the calls of the source. Calls come from the whole dose curve; as a rule, active = well fitted curve in the direction sought with a large enough effect; inconclusive = small, poorly fitted or top-dose-only effect, or another doubt; inactive = no such curve, though single readings can be large; an effect the other way counts as inactive or inconclusive.

Target: Glutaminase kidney isoform, mitochondrial (Homo sapiens) (UniProt O94925)
Assay: qHTS for Inhibitors of Glutaminase (GLS): LOPAC Validation (AID 624146);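 note: glutamate product detected by oxidase and peroxidase coupled Amplex red fluorescence gain; nearly all actives have a fitted effect of over 60% in size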
Details: glutaminase enzyme activity inhibition; series mostly up to 46.1 µM
Method in brief: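 Glutamate formation by hKGA was monitored fluorometrically using coupled glutamate oxidase, HRP and Amplex Red. Substrate was added as 1 mM L-glutamine solution; incubation was 30 min at RT after an initial read.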

Sequence of Glutaminase kidney isoform, mitochondrial (Homo sapiens) (O94925 whole entry, looked up, canonical isoform): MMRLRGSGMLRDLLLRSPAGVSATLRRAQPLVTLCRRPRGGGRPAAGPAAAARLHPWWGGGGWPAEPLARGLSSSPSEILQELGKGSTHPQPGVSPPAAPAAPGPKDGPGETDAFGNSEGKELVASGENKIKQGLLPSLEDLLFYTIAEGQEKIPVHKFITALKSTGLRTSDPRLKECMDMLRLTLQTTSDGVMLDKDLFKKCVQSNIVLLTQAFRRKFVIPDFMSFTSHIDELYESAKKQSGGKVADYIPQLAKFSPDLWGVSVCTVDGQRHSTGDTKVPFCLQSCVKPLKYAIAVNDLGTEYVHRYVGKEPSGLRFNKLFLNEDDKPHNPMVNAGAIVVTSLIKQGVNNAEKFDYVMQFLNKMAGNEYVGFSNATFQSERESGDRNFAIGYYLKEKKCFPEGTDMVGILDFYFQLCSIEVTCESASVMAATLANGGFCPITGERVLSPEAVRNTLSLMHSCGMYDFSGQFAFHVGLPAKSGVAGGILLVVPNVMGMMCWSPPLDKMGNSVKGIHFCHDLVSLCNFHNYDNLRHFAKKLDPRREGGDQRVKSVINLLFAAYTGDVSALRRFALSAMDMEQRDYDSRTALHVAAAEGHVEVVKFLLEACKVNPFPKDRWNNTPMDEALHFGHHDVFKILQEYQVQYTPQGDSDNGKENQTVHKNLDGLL

Row | Compound | Potency
1 | COC(=O)c1c(C)[nH]c(C)c1C(=O)c1ccccc1Cc1ccccc1 | inactive
2 | NC(=S)c1ccc[n+]([C@@H]2O[C@@H](COP(=O)([O-])OP(=O)(O)OC[C@H]3O[C@@H](n4cnc5c(N)ncnc54)[C@H](OP(=O)(O)O)[C@@H]3O)C(O)C2O)c1 (some centres undefined) | inactive
3 | CC(COc1ccc(/C=C/c2ccccc2)cc1)[N+](C)(C)C (centres undefined) | inactive
4 | COc1cc(SC)ccc1C(=O)N1CCC(Cc2ccccc2)CC1 | inactive
5 | Cc1nc2sccn2c(=O)c1CCN1CCC(=C(c2ccccc2)c2ccc(F)cc2)CC1 | inactive
6 | CSc1ccccc1N1CCN(CCCCCC(=O)NC2CCCc3ccccc32)CC1 (centres undefined) | inactive
7 | CN(C)CCCO[C@@H]1[C@H]2OC(C)(C)O[C@H]2O[C@@H]1[C@H](O)CO | inactive
8 | O=C(CCCCCN1CCN(c2ccccc2-c2ccccc2)CC1)NC1CCCc2ccccc21 (centres undefined) | inactive

Tested on: not listed separately
Assay: qHTS of Trypanosoma Brucei Inhibitors: LOPAC Validation (AID 624147)
Details: purified enzyme assay, luminescence, 45 min; series mostly up to 57.5 µM
Method in brief: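 In this concentration-response screen, enzyme-free wells defined baseline while DMSO plates tracked drift. Each reaction combined TbPYK, substrate, compound and 130 uM ADP for 45 min at room temperature. Kinase-Glo Plus luminescence gave the signal.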

Row | Compound | Potency
9 | C[N+](C)(C)CC(=O)[O-] | inactive
10 | C=C[C@@H]1CN2CC[C@@H]1C[C@H]2[C@H](O)c1ccnc2ccc(OC)cc12 | inactive
11 | O=C(c1ccc(OCCCc2cnc[nH]2)cc1)C1CC1 | inactive
12 | CO/S(=N\S(=O)(=O)c1ccc(Cl)cc1)c1ccc([N+](=O)[O-])cc1 (centres undefined) | inactive
13 | O=C1NC(=O)/C(=C/c2ccc(-c3ccc(F)cc3O)o2)S1 | inactive
14 | COC(=O)c1c(C)[nH]c(C)c1C(=O)c1ccccc1Cc1ccccc1 | inactive
15 | NC(=S)c1ccc[n+]([C@@H]2O[C@@H](COP(=O)([O-])OP(=O)(O)OC[C@H]3O[C@@H](n4cnc5c(N)ncnc54)[C@H](OP(=O)(O)O)[C@@H]3O)C(O)C2O)c1 (some centres undefined) | inactive
16 | S=C(S)OC1CC2CC1C1CCCC21 (centres undefined) | inactive
17 | C=CC(C)=C[C@@]1(C)SC(=O)C(C)=C1O | inactive
18 | NC[C@H]1O[C@@H](n2cnc3c(N)ncnc32)[C@H](O)[C@@H]1O | inactive
19 | CC(COc1ccc(/C=C/c2ccccc2)cc1)[N+](C)(C)C (centres undefined) | inactive
20 | Nc1ncnc2c1ncn2[C@@H]1O[C@H](COP(=O)(O)OP(=O)(O)OP(=O)(O)OP(=O)(O)OC[C@@H]2O[C@H](n3cnc4c(N)ncnc43)[C@@H](O)[C@H]2O)[C@@H](O)[C@H]1O | inactive
21 | Nc1nc(Cl)nc2c1ncn2[C@@H]1O[C@H](CO)[C@@H](O)[C@H]1O | inactive
22 | COc1cc(SC)ccc1C(=O)N1CCC(Cc2ccccc2)CC1 | inactive
23 | Cc1nc2sccn2c(=O)c1CCN1CCC(=C(c2ccccc2)c2ccc(F)cc2)CC1 | inactive
24 | CCNC(=O)[C@H]1O[C@@H](n2cnc3c(N)nc(NCCc4ccc(CCC(=O)O)cc4)nc32)[C@H](O)[C@@H]1O | inactive
25 | CSc1ccccc1N1CCN(CCCCCC(=O)NC2CCCc3ccccc32)CC1 (centres undefined) | inactive
26 | CC(C)ON([C@@H](C(=O)NO)C(C)C)S(=O)(=O)c1ccc(-c2ccccc2)cc1 | inactive

Row | Compound | Potency
27 | CN(C)c1ccc(/C=C2\C(=O)Nc3ccccc32)cc1 | inactive
28 | N#C/C(=C\c1ccc(-c2cc(Cl)ccc2Cl)o1)C(=O)Nc1cccc2ncccc12 | inactive
29 | NC(=S)NCCC[C@H](N)C(=O)O | inactive
30 | N#C/C(=C\c1ccc(O)c(O)c1)C(=O)NCCCc1ccccc1 | inactive
31 | Oc1ccc(C2CNCc3sccc32)cc1O (centres undefined) | inactive
32 | Cn1ncc(S(=O)(=O)Cc2ccccc2)c(Br)c1=O | inactive
33 | CC(=O)/C=C1\C(=O)N(C)c2ccccc21 | inactive
34 | CN1CCc2cc(O)c(O)cc2C(c2ccccc2)C1 (centres undefined) | inactive
35 | C=C[C@H]1CN2CC[C@@H]1C[C@@H]2[C@@H](O)c1ccnc2ccc(OC)cc12 | inactive
36 | O=C1/C(=C/c2ccsc2)CC/C1=C\c1cccs1 | inactive
37 | CCCCCCCC/C=C\CCCCCCCC(=O)NCCO | inactive
38 | CCOC(=O)N1CCN(/[N+]([O-])=N/Oc2ccc([N+](=O)[O-])cc2[N+](=O)[O-])CC1 | inactive
39 | CN(C)CCCO[C@@H]1[C@H]2OC(C)(C)O[C@H]2O[C@@H]1[C@H](O)CO | inactive
40 | O=C(CCCCCN1CCN(c2ccccc2-c2ccccc2)CC1)NC1CCCc2ccccc21 (centres undefined) | inactive
41 | COc1ccccc1N1CCN(CCN(C(=O)c2ccc(I)cc2)c2ccccn2)CC1 | inactive
42 | CC(C)NC[C@@H](O)c1ccc(O)c(O)c1 | inactive
43 | CCN(CC)c1ncnc2c1ncn2[C@@H]1O[C@H](COP(=O)(O)OP(=O)(O)C(Br)(Br)P(=O)(O)O)[C@@H](O)[C@H]1O | inactive
44 | CC(C)(C=O)Cc1cc(C(C)(C)C)c(O)c(C(C)(C)C)c1 | inactive
